Assay [1] in a line: ATG_CRE_CIS: Attagene CIS-FACTORIAL HepG2 Assay for human cAMP Responsive Element (CRE) binding protein 3 (AID 2282926). As to conditions: HepG2 CRE cis-reporter, Attagene multiplexed mRNA; actives raise or lower the signal. A digest of the protocol:
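Cells carrying cis-regulated reporter constructs respond through their own endogenous factors. After 24 h treatment, RNA is reverse-transcribed, amplified, labelled and sized by capillary electrophoresis; up- and down-regulation are both scored against vehicle.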

Assay [2] in a line: ATG_CMV_CIS: Attagene CIS-FACTORIAL HepG2 Assay for human CMV (Internal Marker) (AID 2282928).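 Also: endpoint acts as a background internal control marker rather than a target.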 As to conditions: HepG2 CMV promoter reporter, transcription factor profiling; actives raise or lower the signal. A digest of the protocol:
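Readout: fluorescent reporter cDNA fragments separated by capillary electrophoresis after RT-PCR and HpaI cut. Cells: HepG2 carrying transfected cis-promoter reporter constructs, dosed 24 h. Endpoint serves as background internal-marker control, fit bidirectionally versus DMSO.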

The nature of assay [3]: ATG_DR4_LXR_CIS: Attagene CIS-FACTORIAL HepG2 Assay for human Liver X Receptor (LXR), DR4 submotif (AID 2282929). As to conditions: HepG2 Attagene DR4 cis-reporter, mRNA transcription; actives raise or lower the signal. A digest of the protocol: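 HepG2 cells were transiently transfected with multiple cis-regulated reporter units and dosed for 24 hours. The DR4 reporter mRNA was quantified by RT-PCR, 6-FAM labelling and capillary electrophoresis. Bidirectional fits used DMSO as baseline.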

A short description of assay [4]: ATG_AP_1_CIS: Attagene CIS-FACTORIAL HepG2 Assay for human Activator Protein 1 (AP-1) (AID 2282931). As to conditions: HepG2 Attagene cis-factorial AP-1 reporter mRNA; actives raise or lower the signal. An outline of the steps:
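HepG2 cells transiently transfected with cis-element-driven reporter transcription units, dosed for 24 hours. Reporter mRNA measured by RT-PCR, 6-FAM labelling, HpaI digestion and capillary electrophoresis. Bidirectional fitting against DMSO baseline.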

Assay [5] can be described thus: ATG_AP_2_CIS: Attagene CIS-FACTORIAL HepG2 Assay for human Activator Protein 2 (AP-2) (AID 2282932). As to conditions: HepG2 AP-2 cis-reporter, Attagene transcription factor profiling; actives raise or lower the signal. A digest of the protocol: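 Cells (HepG2) transfected with promoter-driven reporter constructs, treated 24 h. Total RNA reverse-transcribed, reporter cDNA PCR-amplified, FAM-labelled by primer extension, digested, resolved by capillary electrophoresis. Activity fitted both directions versus DMSO.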

Assay [6] is described as follows: ATG_BRE_CIS: Attagene CIS-FACTORIAL HepG2 Assay for human Bone Morphogenetic Protein (BMP) Response Element (BRE) (AID 2282933). As to conditions: HepG2 BMP response element reporter, Attagene transcription factor profiling; actives raise or lower the signal. An outline of the steps: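 A HepG2 multiplex reporter system measured inducible reporter mRNA 24 h post-dosing. Detection: RT-PCR, 6-FAM primer extension, HpaI digestion, capillary electrophoresis. Activity fitted bidirectionally relative to DMSO.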

The target in assay [7] is Retinoic acid receptor alpha (Homo sapiens) (UniProt P10276). Put plainly: ATG_DR5_RAR_CIS: Attagene CIS-FACTORIAL HepG2 Assay for human Retinoic Acid Receptor Alpha (RARE), DR5 submotif (AID 2282934).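 As to AC50: reporter responds to endogenous RAR alpha beta and gamma in HepG2 not RARA alone.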 As to conditions: HepG2 Attagene cis-factorial RARE DR5 reporter, mRNA; actives raise or lower the signal. An outline of the steps: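 HepG2 cells transiently transfected with multiplexed reporter units under cis (DR5 RARE) promoters, so endogenous transcription factor activity is measured. After 24 h compound exposure, reporter mRNA is quantified by RT-PCR with fluorescent labelling and capillary electrophoresis; bidirectional fitting versus DMSO.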
Chain of Retinoic acid receptor alpha (Homo sapiens) (P10276 whole entry, looked up): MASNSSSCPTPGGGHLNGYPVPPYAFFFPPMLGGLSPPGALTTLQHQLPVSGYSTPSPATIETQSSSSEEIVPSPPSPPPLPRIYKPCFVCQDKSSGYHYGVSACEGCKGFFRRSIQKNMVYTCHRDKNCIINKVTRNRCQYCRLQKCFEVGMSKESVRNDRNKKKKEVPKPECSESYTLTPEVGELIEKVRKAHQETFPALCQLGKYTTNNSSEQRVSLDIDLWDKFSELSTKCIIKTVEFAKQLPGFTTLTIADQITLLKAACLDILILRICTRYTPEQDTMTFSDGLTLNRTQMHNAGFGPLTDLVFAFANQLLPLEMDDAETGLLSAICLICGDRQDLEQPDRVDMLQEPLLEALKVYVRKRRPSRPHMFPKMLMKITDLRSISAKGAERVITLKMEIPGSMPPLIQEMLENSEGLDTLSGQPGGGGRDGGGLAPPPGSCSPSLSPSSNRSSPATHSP

Assay [8] addresses Transcription factor E2F1 (Homo sapiens) (UniProt Q01094). Nature of the assay: ATG_E2F_CIS: Attagene CIS-FACTORIAL HepG2 Assay for human E2F Transcription Factor 1 (AID 2282935). As to conditions: HepG2 Attagene cis-reporter, E2F reporter RNA transcripts; actives raise or lower the signal. An outline of the steps: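 First, HepG2 cells were transfected with reporter transcription units. Next, they were dosed for 24 h. Then RNA was isolated, converted to cDNA, PCR-amplified, FAM-labeled, HpaI-digested and analyzed by capillary electrophoresis.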

Assay [9] has as its target Aryl hydrocarbon receptor (Homo sapiens) (UniProt P35869). Nature of the assay: ATG_Ahr_CIS: Attagene CIS-FACTORIAL HepG2 Assay for human Aryl Hydrocarbon Receptor (Ahr) (AID 2282930). As to conditions: HepG2 AhR cis-factorial reporter transcription; actives raise or lower the signal. A digest of the protocol:
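HepG2 cells transiently transfected with cis-element-driven multiplexed reporter transcription units; endogenous transcription factor activity measured as reporter mRNA 24 h after dosing. RT-PCR, 6-FAM labelling, HpaI digestion, capillary electrophoresis; bidirectional fitting versus DMSO baseline.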

Assay [10] deals with CCAAT/enhancer-binding protein beta (Homo sapiens) (UniProt P17676). Nature of the assay: ATG_C_EBP_CIS: Attagene CIS-FACTORIAL HepG2 Assay for human CCAAT/Enhancer Binding Protein (C/EBP) beta (AID 2282927). As to conditions: HepG2 Attagene cis-factorial transcription factor reporter; actives raise or lower the signal. An outline of the steps:
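RT-PCR/capillary electrophoresis fluorescence of reporter mRNA, 24 h post-dose, in HepG2 cells carrying transfected cis-promoter reporter units. Bidirectional curve fitting against DMSO baseline captures gain or loss of signal.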

The source made the active and inactive calls. The calls were made as follows: active = hit-call score of the fitted dose curve at least 0.9, where 1 is the maximum; inactive = score below 0.9.

Chain of Aryl hydrocarbon receptor (Homo sapiens) (P35869 whole entry, looked up): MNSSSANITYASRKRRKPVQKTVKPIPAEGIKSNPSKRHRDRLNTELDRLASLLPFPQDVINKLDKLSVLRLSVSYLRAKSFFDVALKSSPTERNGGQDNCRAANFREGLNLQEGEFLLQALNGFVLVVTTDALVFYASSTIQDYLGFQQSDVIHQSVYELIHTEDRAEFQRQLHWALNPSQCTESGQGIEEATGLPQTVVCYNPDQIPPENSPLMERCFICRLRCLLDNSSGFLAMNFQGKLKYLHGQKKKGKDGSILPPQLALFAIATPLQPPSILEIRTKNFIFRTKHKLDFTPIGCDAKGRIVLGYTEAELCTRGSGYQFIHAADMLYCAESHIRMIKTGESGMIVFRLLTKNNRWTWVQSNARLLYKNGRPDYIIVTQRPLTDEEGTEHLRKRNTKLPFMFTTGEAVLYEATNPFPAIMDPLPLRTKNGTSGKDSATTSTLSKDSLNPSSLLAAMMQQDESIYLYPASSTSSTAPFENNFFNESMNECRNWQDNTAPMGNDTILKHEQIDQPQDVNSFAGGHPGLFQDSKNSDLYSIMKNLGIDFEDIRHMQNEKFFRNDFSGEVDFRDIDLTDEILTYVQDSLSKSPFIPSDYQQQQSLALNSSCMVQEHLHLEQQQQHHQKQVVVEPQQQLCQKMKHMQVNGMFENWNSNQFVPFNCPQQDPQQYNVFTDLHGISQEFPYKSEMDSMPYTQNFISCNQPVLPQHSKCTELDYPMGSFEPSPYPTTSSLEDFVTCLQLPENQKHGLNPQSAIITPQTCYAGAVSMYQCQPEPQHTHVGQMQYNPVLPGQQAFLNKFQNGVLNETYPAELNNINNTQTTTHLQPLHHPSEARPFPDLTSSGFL
Chain of Transcription factor E2F1 (Homo sapiens) (Q01094 whole entry, looked up): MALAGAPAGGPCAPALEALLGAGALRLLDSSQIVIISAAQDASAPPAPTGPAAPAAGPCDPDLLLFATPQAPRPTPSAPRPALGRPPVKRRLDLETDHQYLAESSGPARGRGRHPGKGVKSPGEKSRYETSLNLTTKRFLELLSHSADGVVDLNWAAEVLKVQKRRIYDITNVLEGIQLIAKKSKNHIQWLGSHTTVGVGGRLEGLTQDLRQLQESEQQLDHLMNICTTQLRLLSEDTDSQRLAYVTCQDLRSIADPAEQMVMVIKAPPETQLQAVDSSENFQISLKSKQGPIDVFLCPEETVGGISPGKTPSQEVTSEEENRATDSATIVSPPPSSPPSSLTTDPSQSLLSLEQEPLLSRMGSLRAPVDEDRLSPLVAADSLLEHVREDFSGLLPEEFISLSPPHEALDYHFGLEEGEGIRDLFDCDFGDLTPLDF
Chain of CCAAT/enhancer-binding protein beta (Homo sapiens) (P17676 whole entry, looked up): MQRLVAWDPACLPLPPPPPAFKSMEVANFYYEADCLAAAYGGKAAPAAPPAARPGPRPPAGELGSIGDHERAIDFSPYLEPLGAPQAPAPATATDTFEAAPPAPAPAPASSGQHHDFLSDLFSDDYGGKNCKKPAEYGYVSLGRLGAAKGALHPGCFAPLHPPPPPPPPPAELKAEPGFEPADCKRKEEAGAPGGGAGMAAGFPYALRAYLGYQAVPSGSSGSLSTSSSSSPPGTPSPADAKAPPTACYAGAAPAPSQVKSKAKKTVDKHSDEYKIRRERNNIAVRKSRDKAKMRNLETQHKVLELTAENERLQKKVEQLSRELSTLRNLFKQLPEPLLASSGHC

For `C[Si](C)(C)O[Si](O)(O)O`, the call in assay [1], in [2], in [3], in assay [4], in [5] and in [6] was inactive. In addition, the outcome in assay [7] and in [8] was inactive.

For the compound `O=S(=O)(O)c1ccc2cc(O)c(S(=O)(=O)O)cc2c1`, the compound was classed as inactive in assay [1], in [4], in [5], in assay [6] and in assay [7]. For the same compound, the AC50 was 166 µM (active) in assay [2], 60.8 µM (active) in assay [3] and 138 µM (active) in assay [9].

Turning to `N#[N+]c1ccc2c(S(=O)(=O)[O-])cccc2c1O`, the result in assay [1], in [2], in assay [3], in assay [9], in assay [4] and in assay [5] was inactive. In addition, the call in [6], in [7] and in [8] was inactive.

As for `Nc1ncn([C@@H]2O[C@H](CO)[C@@H](O)[C@H]2O)c(=O)n1`, the concentration at half-maximal activity (AC50) in assay [1] was 9.4 µM (active). Moreover, the compound was classed as inactive in [2], in assay [3], in assay [9], in assay [4], in assay [5] and in [6]. The compound was called inactive in assay [7] and in assay [8].

Take `Cn1c(=O)[nH]c2ncn(C)c2c1=O`: the outcome in [1], in assay [2], in assay [3], in assay [9], in assay [4] and in assay [5] was inactive. Further, the outcome in assay [6], in [7] and in [8] was inactive.

Take `O=C1C(N(CO)C(=O)NCO)N(CO)C(=O)N1CO` (stereo not given): the result in assay [1], in assay [2], in assay [3], in assay [9], in assay [4] and in assay [5] was inactive. Besides, the call in [6], in assay [7] and in assay [8] was inactive.

As for `SCCc1cnccn1`, the result in [1], in assay [3], in assay [9], in [5] and in assay [8] was inactive. Also, the AC50 in assay [2] was 53.9 µM (active); in [4] it was 27.8 µM (active); in assay [6], 23.1 µM (active); in [7], 27.6 µM (active).

In the case of `CC1(C)O[C@@H]2C[C@H]3[C@@H]4C[C@H](F)C5=CC(=O)CC[C@]5(C)[C@H]4[C@@H](O)C[C@]3(C)[C@]2(C(=O)CO)O1`, the call in assay [1], in [10], in assay [2], in assay [9], in [4] and in assay [5] was inactive. Also, the compound was called inactive in [6], in [7] and in assay [8].

For `CC(=O)OCCC1CCCCC1`, the call in [1], in assay [2], in [3], in [9], in assay [4] and in assay [5] was inactive. In addition, the call in assay [6], in [7] and in [8] was inactive.

As for `O=C1CCCC1`, the call in assay [1], in assay [2], in assay [4], in assay [5], in assay [6] and in assay [7] was inactive. Further, the call in [8] was inactive.

In the case of `COC(=O)c1ccccc1OC`, the compound was classed as inactive in [1], in assay [2], in assay [9], in assay [4], in assay [5] and in assay [6]. For the same compound, the compound was classed as inactive in assay [7] and in assay [8].

`CCC(Cc1ccccc1)(C(=O)c1ccc(N2CCOCC2)cc1)N(C)C` (stereo not given): the compound was called inactive in [1], in assay [10], in assay [2], in [5], in assay [6] and in [8]. Besides, the AC50 in assay [4] is 72.1 µM (active); in assay [7] it was 73.1 µM (active).

Regarding `Nc1nc2ccccc2[nH]1`, the outcome in [1], in assay [2], in [3], in assay [4], in assay [5] and in [6] was inactive. Besides, the compound was called inactive in assay [7] and in [8]. Moreover, the concentration at half-maximal activity (AC50) in [9] was 28.6 µM (active).

Consider `CCCCCCOc1cc(C)c(O)c(C)c1C`, for which the call in assay [1], in assay [2], in assay [3], in assay [9], in [4] and in [5] was inactive. In addition, the compound was called inactive in assay [6], in assay [7] and in assay [8].

The values are drawn from PubChem BioAssay (EPA / NIEHS).
